MEX-5 binding = C. elegans MEX-5 TCR-2 RNA binding activity | Q9XUB2 | MEX-5/FITC-TCR2 RNA binding, fluorescence polarization; stronger effect = lower value | activity score (negative = inhibition of binding), % at 10 µM | 300,000 compounds, 0.38% hits | AID 1832;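 active = inhibition past about -25% in most replicates, and total fluorescence under double the plate's negative control median, limit read from the data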;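 note: 0% = DMSO and -100% = 5 µM competing unlabeled TCR2 RNA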
E coli Lon inh = inhibits E. coli Lon protease | P0A9M0 | purified E. coli Lon protease, fluorescence polarization | inhibition, % at 7.94 µM | 360,000 compounds, 0.42% hits | AID 602123; in the data active = inhibition above about 13%, passing the limit was not always enough;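 note: 0% = enzyme with probe and DMSO and 100% = no enzyme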
GLD-1 RNA inh = GLD-1-TGE RNA interaction inhibition (C. elegans); inhibition, % at 5.96 µM; 320,000 compounds, 0.44% hits; purified GLD-1 + fluorescein TGE RNA, fluorescence polarization;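 active = percent inhibition above a per-plate cutoff, the plate mean of test compounds plus 3 SD, cut at about 30% in these data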;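 note: 0% = DMSO wells with GLD-1 and probe and 100% = wells lacking GLD-1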
EBV gp42 inh = inhibitors of Epstein-Barr virus glycoprotein 42; Q1HVG2; Fluorescence polarization binding assay, mP read-out; inhibition, % (tested at 21.74 µM); 220,000 compounds, 0.42% hits; in the data active = inhibition above about 50%
Target sequence (Q1HVG2 whole entry, looked up): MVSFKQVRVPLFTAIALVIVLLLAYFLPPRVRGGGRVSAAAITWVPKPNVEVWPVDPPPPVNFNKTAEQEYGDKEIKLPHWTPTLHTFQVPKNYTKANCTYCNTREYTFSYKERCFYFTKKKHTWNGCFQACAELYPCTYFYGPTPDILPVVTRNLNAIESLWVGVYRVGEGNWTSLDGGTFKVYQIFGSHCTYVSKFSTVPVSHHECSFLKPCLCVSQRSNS
Bcl-xL primary = Bcl-xL (human) inhibition | Q07817 | GST-Bcl-xL / FITC-Bim BH3 peptide fluorescence polarization | inhibition, % at 10.9 µM | 320,000 compounds, 0.7% hits;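 active = inhibition above the mean of all tested compounds plus 3 SD, cutoff set per campaign, cut at about 30% in these data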;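 note: 0% = DMSO wells and 100% = unlabeled Bim-BH3 peptide competitor; inhibitors lower millipolarization by displacing the labeled peptide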
Target sequence (Q07817 whole entry, looked up): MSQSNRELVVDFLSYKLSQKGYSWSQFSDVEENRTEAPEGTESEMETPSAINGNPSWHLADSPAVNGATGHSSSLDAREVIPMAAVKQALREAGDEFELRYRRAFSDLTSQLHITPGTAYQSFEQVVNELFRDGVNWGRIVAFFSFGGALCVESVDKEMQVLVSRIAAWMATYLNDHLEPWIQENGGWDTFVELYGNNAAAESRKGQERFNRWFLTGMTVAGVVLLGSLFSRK
E coli Lon conf = E. coli Lon inhibition confirmation | purified E. coli Lon, fluorescence polarization | 1,400 compounds, 31% hits | inhibition, % at 7.94 µM | shares compounds with E coli Lon inh; in the data active = inhibition above about 16%;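 note: 0% = enzyme with probe and DMSO and 100% = no enzyme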
* = called active by the depositor. Shown are actives, neighbours in structure and some others; about 1.3% of the full set was active somewhere.

Results for CN(C)CCNc1ccc2ncn3c4ccc(O)cc4c(=O)c1c23 ?
E coli Lon inh: active; E coli Lon conf: active

How did COc1ccc(C(=O)Nc2ccnn2C2CCN(CC3CC=CCC3)CC2)cc1 (configuration not stated) do in these assays?
MEX-5 binding: -1.4; E coli Lon inh: -0.4

How did CC(=O)OCC(=O)Nc1ccc(C(C)=O)cc1 do in these assays?
MEX-5 binding: -2.0; E coli Lon inh: 28.5*; GLD-1 RNA inh: -1.4; EBV gp42 inh: -109.3; Bcl-xL primary: -7.5; E coli Lon conf: -8.7

How did O=c1oc2ccccc2c(O)c1Sc1c(O)c2ccccc2oc1=O do in these assays?
E coli Lon inh: 27.7*; E coli Lon conf: 34.5*

How did Cn1nc(-c2ccccc2)cc1NS(=O)(=O)c1ccccc1 do in these assays?
MEX-5 binding: 2.2; E coli Lon inh: 11.5; GLD-1 RNA inh: -3.8; EBV gp42 inh: -9.3; Bcl-xL primary: 6.1

What do the screens show for `COC(=O)c1sc2cc(=O)n(-c3cccc(C(F)(F)F)c3)nc2c1O`?
MEX-5 binding: 0.5; E coli Lon inh: -3.0; GLD-1 RNA inh: 5.3; EBV gp42 inh: -7.5; Bcl-xL primary: 10.6

Results for C/C(=N\NC(=O)c1cccc(C)c1O)c1ccc(NC(=O)Cc2ccccc2)cc1 ?
MEX-5 binding: -0.2; E coli Lon inh: -2.5; GLD-1 RNA inh: 4.5; Bcl-xL primary: 5.3

Results for CC1(C)Cc2c(c(-c3ccccc3)[nH]c(=O)c2C#N)CS1 ?
MEX-5 binding: 2.2; E coli Lon inh: -9.2; GLD-1 RNA inh: -3.9; EBV gp42 inh: -1.1; Bcl-xL primary: 4.7

Results for O=C(Nc1cccc(Cl)c1Cl)c1csc([C@@H]2O[C@H](CO)[C@H](O)[C@H](O)[C@H]2O)n1 ?
E coli Lon inh: 14.8*; E coli Lon conf: 1.9

How did Cc1ccc(C2OC34CCCCCC3C(C#N)(C(=N)O4)C2(C#N)C#N)cc1 (configuration not stated) do in these assays?
MEX-5 binding: -7.2; E coli Lon inh: 16.4; GLD-1 RNA inh: 16.3; EBV gp42 inh: 11.4; Bcl-xL primary: 23.4

What do the screens show for `Cc1cc(NC(=O)CSc2cn(CCNC(=O)c3ccccc3)c3ccccc23)no1`?
MEX-5 binding: -2.9; E coli Lon inh: 19.9*; GLD-1 RNA inh: 0.4; EBV gp42 inh: -4.3; Bcl-xL primary: 3.8; E coli Lon conf: -7.1

Results for CCOc1ccc(-n2c(Cc3cc(=O)[nH]c(=O)[nH]3)nnc2SCC(=O)OC)cc1 ?
MEX-5 binding: -2.6; E coli Lon inh: 15.8*; GLD-1 RNA inh: 6.6; EBV gp42 inh: -27.7; Bcl-xL primary: 5.8; E coli Lon conf: 13.3

How did O=c1cc(CN2CC(O)Cc3ccc4ccccc4c32)nc2sccn12 (configuration not stated) do in these assays?
MEX-5 binding: -2.0; E coli Lon inh: -1.4; GLD-1 RNA inh: -6.3; EBV gp42 inh: 0.8; Bcl-xL primary: -0.1

How did O=C1NC2=C(C(=O)CCC2)C(c2ccccc2Cl)N1 (configuration not stated) do in these assays?
MEX-5 binding: 0.7; E coli Lon inh: 1.6; GLD-1 RNA inh: -3.1; Bcl-xL primary: 5.5

Results for Cc1[nH]c(=O)[nH]c(=O)c1S(=O)(=O)N1CCN(c2ccccc2F)CC1 ?
MEX-5 binding: -1.0; E coli Lon inh: 43.6*; GLD-1 RNA inh: 5.1; EBV gp42 inh: 61.3*; Bcl-xL primary: 4.2; E coli Lon conf: 4.5

Results for Cc1cc2nc(-c3nnnn3Cc3ccccc3)c(=O)[nH]c2cc1C ?
E coli Lon inh: 3.1

What do the screens show for `O=C(CN1CCCc2ccccc21)NC(=O)NCc1ccco1`?
MEX-5 binding: 0.8; E coli Lon inh: 53.2*; GLD-1 RNA inh: 5.9; EBV gp42 inh: 3.1; Bcl-xL primary: 10.4; E coli Lon conf: -3.0

How did C#Cc1cccc(N2C(=O)C3C4C=CC(C3C2=O)C2C(=O)N(c3cccc(C#C)c3)C(=O)C42)c1 (configuration not stated) do in these assays?
E coli Lon inh: 1.3

Results for COCCn1nc2cc(C(=O)NCc3cc(C(F)(F)F)cc(C(F)(F)F)c3)ccc2c1OC ?
MEX-5 binding: 0.1; E coli Lon inh: 20.9*; GLD-1 RNA inh: 1.1; EBV gp42 inh: -12.3; Bcl-xL primary: 2.9; E coli Lon conf: -7.8

Screening results (PubChem)
